Only some compounds are listed: those with a hit (about 21% of all), similar ones and a draw of the others.
DRD3 antagonist: qHTS of D3 Dopamine Receptor Antagonist: qHTS. D(3) dopamine receptor (Homo sapiens), P35462. D3R cells, DiscoveRx beta-arrestin luminescence, antagonist mode; hits give low values. max response, negative = inhibition, %. 360,000 tested, 2.5% active. AID 652054, 2013; in the data active means max response below about -50%; inconclusive means no clear call, values can overlap the other calls; further: on the % scale 0 is the no-effect control and ±100 the full control effect
Target sequence (P35462 whole entry, looked up): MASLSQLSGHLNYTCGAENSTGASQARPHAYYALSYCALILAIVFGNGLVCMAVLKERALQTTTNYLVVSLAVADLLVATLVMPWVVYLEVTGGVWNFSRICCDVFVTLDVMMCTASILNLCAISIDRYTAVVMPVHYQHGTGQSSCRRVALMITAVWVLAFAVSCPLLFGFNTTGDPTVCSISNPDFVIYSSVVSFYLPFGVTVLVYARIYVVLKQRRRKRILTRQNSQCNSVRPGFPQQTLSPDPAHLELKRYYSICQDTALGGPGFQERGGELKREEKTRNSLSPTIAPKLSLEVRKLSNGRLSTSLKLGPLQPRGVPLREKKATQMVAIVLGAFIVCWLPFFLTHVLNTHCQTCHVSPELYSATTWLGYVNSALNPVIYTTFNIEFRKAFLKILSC
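Cells plated overnight at 1500 cells/well, then exposed to library compounds with dopamine controls for 90 minutes at 37 degrees C. DiscoveRx reagent added for 30–60 minutes at room temperature; luminescence read, quantitative HTS format.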
TDP1 cell CPT: qHTS for Inhibitors of human tyrosyl-DNA phosphodiesterase 1 (TDP1): qHTS in cells in presence of CPT; Potency, µM (doses to about 46.2 µM), inactives show at the top dose activity change, negative = growth inhibition, actives largely listed as inhibitors; chicken DT40 Tdp1-/-;hTDP1 cells + 20 nM CPT, ATP luminescence, 48 h; 420,000 tested, 12% active; AID 686979, 2013; further: potency means the concentration at half of the fitted maximal effect; on the % scale 0 is the no-effect control and ±100 the full control effect; nearly all actives have a fitted effect of over 55% in size
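Chicken DT40 Tdp1-/- cells complemented with human TDP1, 400 cells/well, exposed to compounds plus 20 nM camptothecin for at least 48 h at 37 C; viability read as ATP content by CellTiter-Glo luminescence.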
DRD3 agonist: qHTS of D3 Dopamine Receptor Agonist: qHTS | 410,000 tested, 0.58% active | D(3) dopamine receptor (Homo sapiens), P35462 | max activation, % | D3R DiscoveRx beta-arrestin cells, luminescence, 90 min; in the data active means max activation above about 30%; further: 0% is about no effect
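Agonist-mode cell screen: cells plated at 1500/well and incubated overnight at 37 °C, then exposed to library compounds for 90 min at 37 °C. Detection reagent was added for 30–60 min at room temperature, and luminescence was read.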
ClpP mod: qHTS Assay for Activators of ClpP; purified B. subtilis ClpP, FRET peptide cleavage, 20 min; 340,000 tested, 1.9% active; Potency, µM (highest dose often 57.5 µM), for inactives: top-dose activity change, negative = active; ATP-dependent Clp protease proteolytic subunit (Bacillus subtilis (strain 168)), P80244; active means well fitted falling curve with a large enough effect; inconclusive means small, poorly fitted or top-dose-only effect; inactive means no such curve, though single readings can be large or run the other way; further: potency means the concentration at half of the fitted maximal effect; the source files actives as falling curves though it sought activators and does not explain the sign; nearly all actives have a fitted effect of over 65% in size
Target sequence (P80244 whole entry, looked up): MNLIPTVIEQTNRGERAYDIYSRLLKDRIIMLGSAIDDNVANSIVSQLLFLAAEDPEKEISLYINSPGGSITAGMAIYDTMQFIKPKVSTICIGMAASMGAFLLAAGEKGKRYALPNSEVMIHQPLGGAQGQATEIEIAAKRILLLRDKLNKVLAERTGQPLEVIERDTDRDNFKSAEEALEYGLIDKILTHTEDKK
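Buffer: 100 mM Tris/HCl pH8, 100 mM KCl, 0.05% low protease BSA, 2.5% glycerol, 0.01% Tween-20. ClpP 10 microg/mL final; 20 min RT; delta FRET normalized to ADEP and DMSO controls.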
IL1B secr inh: qHTS for Inhibitors of Inflammasome Signaling: IL-1-beta AlphaLISA Primary Screen. THP-1 LPS/ATP IL-1B secretion, AlphaLISA, 16 h; hits give low values. activity change, % at 57.5 µM. 360,000 tested, 4.7% active. AID 743279, 2014; in the data active means activity change below about -50%; inconclusive means mostly about -30% to -49%; further: on the % scale 0 is the no-effect control and ±100 the full control effect
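THP-1 cells pretreated 1 hr with compounds (up to 57.5 uM final), then stimulated with LPS (250 ng/mL final) plus ATP (1.25 mM final); secreted IL-1B measured by AlphaLISA after 16 hr, decreased signal indicating inhibition.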
TDP1 cell noCPT: qHTS for Inhibitors of human tyrosyl-DNA phosphodiesterase 1 (TDP1): qHTS in cells in absence of CPT. DT40 Tdp1-/- hTDP1 cells, no CPT, ATP luminescence, 48 h. Potency, µM (highest dose often 46.2 µM), for inactives: top-dose activity change, negative = growth inhibition, most hits filed as inhibitors. 420,000 tested, 15% active; further: potency means the concentration at half of the fitted maximal effect; on the % scale 0 is the no-effect control and ±100 the full control effect; nearly all actives have a fitted effect of over 55% in size
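Camptothecin absent (DMSO only). Human TDP1-complemented DT40 knockout cells, 400 cells/well, 37 °C for minimum 48 hr; ATP measured via CellTiter-Glo, 30 min dark incubation, luminescence.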
* = called active by the depositor; u = inconclusive; x = no result shown; ! = not confirmed by another sample. Unless noted, the call rests on the fitted dose curve; in most records, active means well fitted inhibition curve with a large enough effect; inconclusive means small, poorly fitted or top-dose-only effect; inactive means flat fitted curve, though single readings scatter.

SMILES | DRD3 antagonist | TDP1 cell CPT | DRD3 agonist | ClpP mod | IL1B secr inh | TDP1 cell noCPT
CC1CCN(CCCC(=O)c2ccc(F)cc2)CC1 | x | -5.1% | -20.9 | x | x | -12.3%
O=C(CSc1ccc(Cl)cc1)NC(=O)NCc1ccco1 | 2.6 | 16.4µM* | 5.8 | 1.3% | -83.1* | u
COc1ccc(CCNC(=O)c2cc(-c3cc(Cl)ccc3O)n[nH]2)cc1OC | 15.8 | u | 21.7 | x | -5.9 | 11.6µM*
Cc1cc2n(n1)CCCN2C(=O)Nc1ccccc1C(F)(F)F | x | -20.2% | 2.5 | -1.7% | x | -17.8%
CC(C)CC1Nc2ncnc(N3CCN(c4ccccn4)CC3)c2N(Cc2ccccc2)C1=O (centres undefined) | -22.6 | u | -9.3 | -4.7% | -56.3*! | u
CCn1c(SCC(=O)Nc2cc(C)on2)nnc1-c1cccnc1 | 9.6 | -17.6% | -5.7 | -1.1% | 10.4 | -5.7%
Cn1c(N)nc2nc(CCc3ccccc3)c(=O)[nH]c2c1=O | -8.3 | -10.1% | -4.6 | x | -0.7 | 10.3%
CN(C)c1ccc(CNC(=O)C2(C)Cc3c(-c4ccccc4)ccnc3O2)cc1 (centres undefined) | 7.3 | u | 5.9 | 0.5% | u | u
CCOc1ccc2ccccc2c1C1NC(=S)N(C)C(C)=C1C(=O)OC (centres undefined) | -4.1 | u | -4.6 | 8.91µM* | 12.6 | u
COc1ccc(NC(=O)CNC(=O)c2ccc([N+](=O)[O-])cc2)cc1 | 1.6 | 6.6% | 8.1 | x | 16.0 | 13.2%
CCCCCn1cc2c(c1-c1ccc(Br)cc1)c(=O)n(C)c(=O)n2C | x | 18.4µM* | 9.8 | 3.6% | x | 20.6µM*
N#CCOC(=O)c1cc(S(=O)(=O)N2CCCCC2)ccc1N1CCOCC1 | 1.7 | -23.4% | -1.0 | -1.5% | -7.3 | 16.2%
CN(C)CCN(C(=O)C1CCCCC1)c1nc2cc3c(cc2s1)OCCO3 | u | -15.1% | -12.6 | -0.2% | u | 9.2µM*
O=C(NCc1cccs1)c1ccccc1[N+](=O)[O-] | 0.5 | 5.3% | 3.2 | -1.0% | 10.0 | 4.3%
C=CCn1cc(C(=O)NCc2ccco2)c(=O)c2cc(S(=O)(=O)N3CCCCCC3)ccc21 | -9.6 | 20.6µM* | 0.7 | -7.4% | u | u
COc1cc([N+](=O)[O-])cc(/C=N/NC(=O)Cn2nc(C)cc2C)c1O | -59.9* | u | -25.4 | 0.7% | 7.0 | 23.1µM*
O=C(O)CCCC(=O)N1CCOCCOCCOCCOCC1 | -7.5 | 8.5% | 2.9 | -1.2% | -16.9 | 8.5%
CCOC(=O)Cc1csc(NC(=O)Nc2cccc(Cl)c2)n1 | -1.2 | u | -4.0 | x | 0.0 | u
CCCN(CCC)c1nn2c(=O)c(C(=O)NCc3cccc(OC)c3)cnc2s1 | x | u | -10.2 | u | x | 16.4µM*
Cc1ccc(CNC(=O)c2ccc(-n3cnc4cccnc43)cc2)cc1 | x | x | -10.6 | -0.7% | x | x
CC(C)NC(=O)/C(C#N)=C/c1cccc(NC(=O)c2ccccc2Cl)c1 | -18.9 | u | -5.9 | -9.0% | -103.9* | 14.6µM*
Cc1cccc(NC(=O)/C(C#N)=C/c2ccco2)c1 | x | u | -17.3 | 4.0% | x | u
Cc1cccc(CC(=O)Nc2ccc3nc(N4CCC(C)CC4)cc(C)c3c2)c1 | x | 20.6µM* | -8.7 | 4.0% | x | 14.6µM*
CC(C)c1ccc(S(=O)(=O)NCc2ccc3c(c2)OCO3)cc1 | -9.2 | 14.0% | 2.8 | -3.2% | -1.0 | -13.8%
C/C(NCCc1ccccc1)=C1/CCOC1=O | 10.3 | -3.3% | 16.9 | -0.3% | 18.4 | -14.1%
SMILES | DRD3 antagonist | TDP1 cell CPT | DRD3 agonist | ClpP mod | IL1B secr inh | TDP1 cell noCPT
Cc1cccc(NC(=O)c2nc[nH]c2C(=O)Nc2ccccc2F)c1 | 5.3 | u | 0.6 | -1.5% | 8.7 | u
Cc1cc(=O)n2nc(N3CCCC3C(=O)Nc3ccc(C(C)C)cc3)sc2n1 (centres undefined) | 12.7 | -10.3% | -12.2 | 0.0% | 25.7 | -52.2%
COc1cccc(NC(=O)CN(C)C(=O)c2cc(-c3ccccc3)nn2-c2ccccc2)c1 | 0.3 | -1.3% | 4.6 | -2.8% | u | -5.4%
CSc1cccc(NS(=O)(=O)c2ccc(-c3coc(C)n3)cc2)c1 | -20.3 | u | -6.4 | x | 17.4 | 14.6µM*
CC(C)(C)CC(=O)Nc1cc(S(=O)(=O)N2CCCCCC2)ccc1Cl | -4.4 | u | -3.2 | -3.3% | 13.2 | u
Cc1cc(C)cc(NC(=O)N2CCN(S(C)(=O)=O)CC2)c1 | 12.8 | 0.0% | 7.7 | x | 25.0 | 5.1%
COc1ccc(/C=C/C(=O)NC(=S)Nc2ccc(S(=O)(=O)Nc3nccnc3OC)cc2)cc1 | -62.1* | -2.5% | -8.7 | -1.4% | -15.9 | -3.8%
COc1ccc(-c2noc(N3CCC(C(=O)Nc4cc(OC)ccc4OC)CC3)n2)cc1 | 1.3 | 20.6µM* | -0.6 | -2.9% | -20.3 | 20.6µM*
O=C1NC(Cc2ccccc2)C(=O)N1CC(=O)N1CCCc2ccccc21 (centres undefined) | 2.3 | 4.2% | 4.1 | x | 12.3 | u
COc1ccc(CCNC(=O)CCc2c(C)nc3cc(-c4ccccc4OC)nn3c2C)c(OC)c1 | x | u | 4.9 | -7.4% | x | 16.4µM*
COc1ccc(/C(C)=N/NC(=S)NCCc2ccccc2)cc1 | 21.1 | u | 2.8 | x | -8.8 | u
O=C(CC1C[C@H](C(=O)N2CCOCC2)[C@@]2(CCC3CCCC3)c3[nH]c4ccccc4c3CCN2C1=O)NCCN1CCOCC1 (some centres undefined) | 0.0 | u | -18.0 | 1.9% | -14.7 | u
COCCNC(=O)CCn1c(=O)c2cc(OC)c(OC)cc2n(CC(=O)Nc2ccccc2OC)c1=O | x | -3.1% | -37.3 | -8.4% | x | -2.5%
COCCNC(=O)C(c1ccc(C)cc1)N(Cc1ccco1)C(=O)CCC(=O)Nc1ccccn1 (centres undefined) | -89.5* | -0.2% | -9.8 | x | -12.3 | -22.9%
O=C(CCl)c1ccc2c(c1)CCCC2 | x | 0.891µM* | x | -0.1% | x | 0.794µM*
O=C(Cn1cnc2ccccc21)Nc1ccc2c(c1)OCCCO2 | 28.1 | 8.2µM* | 0.3 | -0.4% | 0.0 | 2.31µM*
CCOC(=O)CC1C(=O)NCCN1C(=O)c1c(Cl)cccc1Cl (centres undefined) | 0.4 | 26.4% | -7.2 | x | 31.5 | 2.2%
COc1ccccc1CNc1nc(Oc2cccc(F)c2)c2sccc2n1 | 4.6 | u | -16.2 | u | -21.5 | u
CC(=O)Oc1c(C)cc(Cl)cc1C(=O)Nc1ccc([N+](=O)[O-])cc1Cl | 4.4 | 0.517µM* | 4.6 | 2.0% | -67.1* | 0.461µM*
CCOc1cc(CNn2cn[nH]c2=S)cc(Cl)c1OCc1ccccc1F | -22.6 | u | -23.5 | -1.7% | 0.0 | 14.6µM*
COc1ccc(NC(=O)COc2coc(CN3CCN(c4ccccc4)CC3)cc2=O)cc1 | 1.5 | 20.6µM* | 0.7 | 28.2µM* | 0.9 | u

Compound activity (PubChem BioAssay)
